Measured values as given in PubChem BioAssay (NCI).
The panel holds about 79,000 compounds, 15% with a hit somewhere; the sample as a whole holds those more often. Calls of active or inactive are those of the source. No stated cut-off is given here; in the data, active means growth inhibition above about 70%; inactive means the rest. Where a SMILES comes first, the peptide text is derived from it. The star is where a group is joined. For = O=C*

Tests used:
[1] = NCI Yeast Anticancer Drug Screen. Data for the rad50 strain (AID 155);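 further: 0% = growth of vehicle-only cultures of the same strain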; details: S. cerevisiae rad50 strain growth inhibition; at 50.0 µM; stronger effect = higher value
Outline: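 Genetically altered yeast (DNA repair pathway); compound treatment; growth inhibition vs vehicle ctrl.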

[2] = NCI Yeast Anticancer Drug Screen. Data for the mec2-1 strain (AID 157); details: S. cerevisiae mec2-1 strain, at 50.0 µM, stronger effect = higher value
Outline: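 Yeast mec2-1 mutant treated with compound. Readout: growth inhibition vs vehicle controls.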

[3] = NCI Yeast Anticancer Drug Screen. Data for the sgs1 mgt1 strain (AID 161);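 further: 0% = growth of cultures given vehicle only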; details: S. cerevisiae sgs1 mgt1 strain, at 50.0 µM, stronger effect = higher value
Outline: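 Inhibition of yeast growth, normalised to vehicle-treated controls, is reported for a strain bearing genetic alterations in DNA damage repair.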

[4] = NCI Yeast Anticancer Drug Screen. Data for the cln2 rad14 strain (AID 165);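 further: 0% = growth equal to vehicle treated cultures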; details: S. cerevisiae cln2 rad14 strain, at 50.0 µM, stronger effect = higher value
Outline: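 cln2 rad14 yeast strain; compound exposure; growth inhibition read vs vehicle controls.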

[5] = NCI Yeast Anticancer Drug Screen. Data for the bub3 strain (AID 167); details: S. cerevisiae bub3 mutant strain, at 50.0 µM, stronger effect = higher value
Outline: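 Yeast carrying a defined mutation is treated with each compound, and growth is compared with that of vehicle-exposed cells to give inhibition.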

[6] = NCI Yeast Anticancer Drug Screen. Data for the mlh1 rad18 strain (AID 175); details: S. cerevisiae mlh1 rad18 strain growth inhibition; at 50.0 µM; stronger effect = higher value
Outline: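 Yeast w/ defined DNA-repair lesions; compound exposure; growth vs vehicle controls → % inhibition.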

Measured: growth inhibition

CCC(=O)Nc1cc(Cl)ccc1C
inactive: [1] 46.6% | [2] 31.4% | [3] 26.3% | [4] 23.4% | [5] 9.25% | [6] 26.3%

c1ccc(CCn2c(-c3ccccn3)nc3ccccc32)nc1
inactive: [1] 13.2% | [2] -4.25% | [3] 18.1% | [4] -24.5% | [5] 15.5% | [6] 7.95%

CCCSc1nc2c(=O)n(C)c(=O)[nH]c2n1C
inactive: [1] -10.2% | [2] -1.8% | [3] -6.95% | [4] -36.3% | [5] -12.2% | [6] -3.55%

O=[N+]([O-])c1ccc(N=Nc2ccc(N(CCO)CCO)cc2)cc1
inactive: [1] -5.7% | [2] -8.35% | [3] 24% | [4] 1.25% | [5] 20.2% | [6] 6.1%

CC(C(=O)c1ccccc1)N(C)c1ccccc1 (stereo unspecified)
inactive: [1] 12.7% | [2] -5.35% | [3] -3.1% | [4] -36.8% | [5] -26% | [6] -1.65%

Nc1cc(Nc2ccc(Cl)[nH]c2=S)nc(N)n1
inactive: [1] 31.1% | [2] 13.8% | [3] 11.5% | [4] 20.6% | [5] 18.4% | [6] 15.2%

CN(C)CCCN1CC2C3CCCCC3=C3CCCCC3C2C1 (stereo unspecified)
inactive: [1] -15.4% | [2] 0.6% | [3] -24.1% | [4] -16.9% | [5] 1.85% | [6] -16.9%

CC(C)C1NC(=O)CC(c2ccccc2)N(N=O)C1c1ccccc1 (stereo unspecified)
inactive: [1] -29.3% | [2] -9% | [3] -4.85% | [4] -14.9% | [5] -5.9% | [6] -16.8%

CC(=O)Oc1ccc2cc(NC(=O)c3ccccc3)c(=O)oc2c1
inactive: [1] 11.8% | [2] -2.85% | [3] -1.6% | [4] -62.4% | [5] -1.9% | [6] -3.35%

O=C1C(O)=C(c2ccccc2)C12CSC1(CS2)C(=O)C(O)=C1c1ccccc1 (stereo unspecified)
inactive: [1] 4.45% | [2] -1.55% | [3] -12.9% | [4] 5.4% | [5] 6.05% | [6] 17.3%

C/C(C=C(C#N)C#N)=C\c1ccc(F)cc1
inactive: [1] 14.9% | [2] 28.1% | [3] -2.1% | [4] 30.9% | [5] -7.3% | [6] 21.4%

C=CCOC(=O)C(O)C=C (stereo unspecified)
inactive: [1] 7.9% | [2] -12.3% | [3] 2.3% | [4] 16.4% | [5] -1.6% | [6] 11.6%

N#CC(=Nc1ccccc1)c1cccc(Br)c1
inactive: [1] 34.5% | [2] 5.05% | [3] 18.9% | [4] 15.4% | [5] 21.4% | [6] 28.4%

Cc1ccc(C(C)C)cc1NC(=O)NCCCl
inactive: [1] -9.8% | [2] 10.6% | [3] 2.8% | [4] -33.3% | [5] -9.6% | [6] -6.4%

c1ccc2c(c1)C(=C1c3ccccc3-c3ccccc31)c1ccccc1-2
inactive: [1] -6.4% | [2] -18.1% | [3] -0.3% | [4] -34.8% | [5] 6.85% | [6] -2.1%

Cn1cc(-n2[nH]c(=O)n(-c3ccccc3)c2=O)c(=O)n(C)c1=O
inactive: [1] -50% | [2] 8.2% | [3] -1.1% | [4] -21.3% | [5] 16.1% | [6] 13.3%

CSc1cc(Cl)c(C)cc1S(=O)(=O)n1cc[nH]c1=O
inactive: [1] -2.4% | [2] 1.4% | [3] 3.35% | [4] -0.05% | [5] -3.75% | [6] 17.1%

CCCCCCCCCCCCC#N
inactive: [1] -20.8% | [2] -16.1% | [3] -1.15% | [4] -32.9% | [5] -5.2% | [6] 7.85%

O=C(/C=C/c1ccc(Cl)cc1)c1cc(Cl)ccc1O
inactive: [1] -14.4% | [2] -25.3% | [3] -13.8% | [4] -27.8% | [5] 16.2% | [6] -10.2%

CN(C)c1ccc(/C(=N\O)c2cc[n+](C)cc2)cc1
inactive: [1] -28.6% | [2] -23.4% | [3] -13.2% | [4] -34.5% | [5] -0.6% | [6] 0.85%

CCCCC(C)C(=O)CC(SCC)c1ccc(Cl)c(Cl)c1 (stereo unspecified)
inactive: [1] 19.6% | [2] -26.9% | [3] 17.3% | [4] -12.4% | [5] 8.2% | [6] -0.95%

O=C1CN(Cc2ccccc2)CCO1
inactive: [1] 4.95% | [2] -4.3% | [3] -3.55% | [4] 0.9% | [5] 10.5% | [6] 1.4%

CCCCCCCCCCCCS(=O)(=O)CCC(=O)c1ccco1
inactive: [1] 29.4% | [2] 20.1% | [3] -6.8% | [4] 9.3% | [5] 6.55% | [6] 7.6%

CC1(C)C2CC3C(=CCC4C(=O)C5CC=C6C(CC7CC6C7(C)C)C5C(=O)C43)C1C2 (stereo unspecified)
inactive: [1] 23.6% | [2] -6.1% | [3] 14% | [4] -20% | [5] -5.2% | [6] -1.65%

CCc1cccc(CC)c1N1C(=O)C2C(C1=O)C1(Cl)C(Cl)=C(Cl)C2(Cl)C1(Cl)Cl (stereo unspecified)
active: [4] 74.2% | [6] 87.6%
inactive: [1] 37.4% | [2] 50.6% | [3] 65.4% | [5] 61%

Cc1nc(Cc2n[nH]c(C)n2)n[nH]1
inactive: [1] 14.4% | [2] -6.65% | [3] 11.9% | [4] 15.2% | [5] 3.4% | [6] 14.3%

CCCCCCCCCCCCCCCc1cc(=O)n(-c2ccc(NC(C)=O)cc2)n1C
inactive: [1] -2% | [2] -23.8% | [3] -12.6% | [4] 3.1% | [5] -1% | [6] -9.7%

O=C(O)CCSc1nc2ccccc2s1
inactive: [1] 1.2% | [2] -9.85% | [3] 2.75% | [4] 0.3% | [5] -14.2% | [6] 19.1%

C[N+](C)(C)CCc1ccc2ccccc2c1
inactive: [1] 12.2% | [2] 11.8% | [3] 9.35% | [4] 0.1% | [5] 5.7% | [6] 12.8%

NC(=O)c1csc(N)n1
inactive: [1] 4.4% | [2] 3.95% | [3] 0% | [4] 3.55% | [5] 9.3% | [6] -7.7%

CCOC(=O)/C(Cc1cnc2ccccc2n1)=N\O
inactive: [1] -1% | [2] -4.4% | [3] -8.95% | [4] -52.5% | [5] 5.7% | [6] -24.9%

CCN(CC)Cc1cc(OC(=O)c2cc(OC)c(OC)c(OC)c2)cc(C(=O)OC)c1
inactive: [1] 3.2% | [2] 3.7% | [3] -19.1% | [4] -32% | [5] 8.5% | [6] -10.3%

COc1cc(C2SCC(=O)N2c2ccc(-n3c(-c4ccccc4)nc4ccccc4c3=O)cc2)ccc1O (stereo unspecified)
inactive: [1] -12.6% | [2] -8.75% | [3] 10.7% | [4] -36.2% | [5] 3.3% | [6] 22%

CCCCC(O)(CCC)CCCC
inactive: [1] -8.75% | [2] -6.95% | [3] 3.75% | [4] -36.9% | [5] -1.25% | [6] 2.55%

C[C@H]1C(=O)CCC2[C@]3(C)CCC4(CO)[C@@H]5CC(C)(C)C(=O)C[C@]5(C)CC[C@]4(C)C3CC[C@@]21C (stereo partly specified)
inactive: [1] -26.5% | [2] -25.6% | [3] -28.1% | [4] 3.35% | [5] -40.9% | [6] 0.4%

O=C1CC(C(=O)O)Cc2c(Br)ccc(O)c21 (stereo unspecified)
inactive: [1] 20.8% | [2] 13.8% | [3] -22.5% | [4] -3.6% | [5] -34% | [6] -44.4%

CSCCC(NC(=O)C(Cc1ccccc1)NC=O)C(=O)O (stereo not drawn) (For-Phe-Met-OH; configuration not given here)
inactive: [1] -12.1% | [2] -26.9% | [3] -10.5% | [4] 5.7% | [5] 19.4% | [6] -11.5%

CCN(CC)Cc1ccccc1COC(=O)/C=C/c1ccccc1
inactive: [1] 9.8% | [2] 13.3% | [3] 11.6% | [4] 7.1% | [5] 12.9% | [6] 13.9%

O=C(NNC(=O)c1cccc2ccccc12)c1cccc(Cl)c1
inactive: [1] 3.5% | [2] -41.5% | [3] -6.9% | [4] 4.05% | [5] -4.05% | [6] -13.9%

O=C(O)CCc1ccsc1
inactive: [1] -17.6% | [2] 4.55% | [3] -21.9% | [4] -28.4% | [5] -10.5% | [6] 4.45%

c1ccc2c(c1)ccc1c3c(oc12)CCCC3
inactive: [1] -10.5% | [2] -6.45% | [3] -15.7% | [4] -36.4% | [5] 0.25% | [6] -5.9%
